High-throughput results: PubChem, National Center for Advancing Translational Sciences (NCATS)
Sampled rows, rich in hits. Any-hit rate of the full collection: about 12%.
BAZ2B inh – BAZ2B (human) inhibition | 360,000 tested, 4.4% active | AlphaScreen BAZ2B-H3K14Ac peptide displacement | Potency, µM (titrated, usually from 114 µM), hits mostly inhibitors | Q9UIF8; note: nearly all actives have a fitted effect of over 60% in size
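BAZ2B 50 nM plus b-H3(5-23)K14Ac 50 nM, PBS pH 7.4/0.01% Tween-20, 30 min RT; compound added (max 110 uM), 30 min RT; streptavidin donor/Ni-chelate acceptor beads 10 ug/mL final, 20 min dark; AlphaScreen read.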
HP1b binding inh – blocks HP1-beta chromodomain binding to methylated histone tails; P83916; AlphaScreen HP1-beta / biotin-H3K9me3 peptide binding; Potency, µM (titrated, usually from 114 µM), most hits filed as inhibitors; 390,000 tested, 0.56% active; AID 540317; note: nearly all actives have a fitted effect of over 70% in size
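HP1-beta protein (50 nM final) preincubated 30 min at room temperature with biotinylated H3(1-18)K9me3 peptide (50 nM) in PBS pH 7.4, 0.01% Tween-20, then compound added for 30 min. AlphaScreen streptavidin donor/nickel chelate acceptor beads (10 ug/mL final), 30 min dark, luminescence read.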
G9a inh – blocks human histone lysine methyltransferase G9a; Potency, µM (doses to about 102 µM), most hits filed as inhibitors; G9a H3K9 monomethylation, AlphaScreen, 2 h; Q96KQ7; 350,000 tested, 8.8% active; note: nearly all actives have a fitted effect of over 75% in size
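Signal arises when biotinylated H3K9 peptide, once monomethylated, bridges streptavidin donor and antibody-captured acceptor beads. Enzyme at 20 nM was preincubated 15 min with test compounds; peptide 500 nM and SAM 20 uM then reacted for 2 h.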
JMJD2A Tudor inh – JMJD2A Tudor domain (human) inhibition | O75164 | Potency, µM (highest dose often 114 µM), actives largely listed as inhibitors | AlphaScreen JMJD2A-Tudor / H3K4me3 peptide binding | 390,000 tested, 4.4% active; note: nearly all actives have a fitted effect of over 50% in size
L3MBTL1 inh – inhibitors of human L3MBTL1; Q9Y468; 230,000 tested, 0.66% active; Potency, µM (series often up to 57.1 µM), actives largely listed as inhibitors; AlphaScreen L3MBTL1–H3K9me1 peptide binding; AID 485360; note: nearly all actives have a fitted effect of over 60% in size
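L3MBTL1 50 nM + b-AHA-H3(1-15)K9me1 75 nM, 30 min RT; compound added, 30 min RT; streptavidin donor/Ni-chelate acceptor beads 10 ug/mL each final, 30 min RT dark; AlphaScreen read.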
Sfp PPTase inh – Sfp phosphopantetheinyl transferase inhibition; AID 1490; 310,000 tested, 3.5% active; Biochemical Sfp PPTase activity, qHTS; Potency, µM, hits mostly inhibitors;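 note: the enzyme is Sfp with the accession as filed and its product quenches rhodamine fluorescence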
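After 15 min at room temperature with compound, 15 nM Sfp received 5 uM rhodamine-CoA plus 12.5 uM BHQ-2-ybbR (50 mM Hepes pH 7.6, 10 mM MgCl2). Rate came from the fluorescence difference over 30 min, ex 525/em 598 nm.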
A number is an active result; ! = not confirmed by another sample; [ ] = remark or other dose. Calls come from the whole dose curve; as a rule, active = well fitted curve in the direction sought with a large enough effect; inconclusive = small, poorly fitted or top-dose-only effect, or another doubt; inactive = no such curve, though single readings can be large; an effect the other way counts as inactive or inconclusive.

What do the screens show for `CC(=O)N1CCN(c2ccc(Oc3ccc([N+](=O)[O-])c(C(F)(F)F)c3)cc2)CC1`?
BAZ2B inh: inconclusive; HP1b binding inh: inactive; G9a inh: 50.1µM; JMJD2A Tudor inh: inconclusive; Sfp PPTase inh: inactive

How did CCCCC1=CC2=CC(=O)C(C)(OC(=O)C3CCCC3)C(=O)C2=CO1 (configuration not stated) do in these assays?
BAZ2B inh: 50µM; HP1b binding inh: inconclusive; G9a inh: inconclusive; JMJD2A Tudor inh: 79µM; Sfp PPTase inh: 71µM!

How did Cc1ccc(N2CC(NC(=O)Cc3ccc(F)cc3)CC2=O)cc1C (configuration not stated) do in these assays?
BAZ2B inh: inactive; HP1b binding inh: inactive; G9a inh: inactive; JMJD2A Tudor inh: inactive

What do the screens show for `COc1ccc(C2C=C(c3ccc(Cl)c(Cl)c3)Nc3ncnn32)cc1` (configuration not stated)?
BAZ2B inh: inactive; HP1b binding inh: inactive; G9a inh: inactive; JMJD2A Tudor inh: inactive

What do the screens show for `CC(C)C1=Nc2cccc3cccc(c23)N1`?
BAZ2B inh: inconclusive; HP1b binding inh: inactive; G9a inh: 28µM; JMJD2A Tudor inh: inactive; L3MBTL1 inh: inactive; Sfp PPTase inh: 35µM

Results for CCOC(=O)/C=C1\CN(C(C)c2ccccc2)S(=O)(=O)c2ccccc21 (configuration not stated) ?
BAZ2B inh: inactive; HP1b binding inh: inactive; G9a inh: 18µM; JMJD2A Tudor inh: 79µM; L3MBTL1 inh: inactive; Sfp PPTase inh: inactive

Results for C/C=C\C=C\C(=O)N1CC2(CC(c3cccc(NC(=O)COc4ccc(Cl)cc4)c3)=NO2)C[C@H]1C(N)=O (some centres not stated) ?
BAZ2B inh: inactive; HP1b binding inh: inactive; G9a inh: inconclusive; JMJD2A Tudor inh: inconclusive; Sfp PPTase inh: 28µM

What do the screens show for `O=[N+]([O-])c1ccc(Cl)c2cccnc12`?
BAZ2B inh: inactive; HP1b binding inh: inactive; G9a inh: inactive; JMJD2A Tudor inh: inactive; L3MBTL1 inh: inactive; Sfp PPTase inh: inactive

How did NC(N)=N/N=C/c1ccc(OCc2ccc(Cl)cc2)cc1 do in these assays?
BAZ2B inh: inactive; HP1b binding inh: inactive; G9a inh: inconclusive; JMJD2A Tudor inh: inconclusive; L3MBTL1 inh: inactive; Sfp PPTase inh: 22µM

Results for CC(C)c1cccc2cc3c(nc12)-c1cccc(=O)n1C3 ?
Sfp PPTase inh: inactive

Results for CC/C(=N\NC(=S)Nc1cccc(C)c1)c1ccccc1 ?
BAZ2B inh: inconclusive; HP1b binding inh: inconclusive; G9a inh: inconclusive; JMJD2A Tudor inh: 50µM; L3MBTL1 inh: inconclusive; Sfp PPTase inh: inactive

What do the screens show for `Cc1cc(C2=NNC(=NC3CC3)SC2)c(C)n1-c1ccccc1`?
BAZ2B inh: inconclusive; HP1b binding inh: inactive; G9a inh: 28µM; JMJD2A Tudor inh: inconclusive; L3MBTL1 inh: inactive; Sfp PPTase inh: inactive

What do the screens show for `O=C(NNc1cc(Cl)cc(Cl)c1)c1cccs1`?
BAZ2B inh: inactive; HP1b binding inh: inactive; G9a inh: 28µM; JMJD2A Tudor inh: inactive; L3MBTL1 inh: inactive; Sfp PPTase inh: inactive

How did COC(=O)c1cc(Cl)c(NC(=O)/C=C/c2ccc(Cl)cc2Cl)cc1OC do in these assays?
BAZ2B inh: inactive; HP1b binding inh: inactive; G9a inh: inactive; JMJD2A Tudor inh: inactive; L3MBTL1 inh: inactive; Sfp PPTase inh: inactive

What do the screens show for `COc1ccc(CCC(=O)NCc2nc3cccnc3n2Cc2ccccc2)cc1`?
BAZ2B inh: inactive; HP1b binding inh: inactive; G9a inh: inactive; JMJD2A Tudor inh: inactive

What do the screens show for `COc1cccc([C@@H]2Oc3ccc(OC)cc3C(=O)[C@H]2OC(=O)NCc2ccc3c(c2)OCO3)c1`?
BAZ2B inh: inactive; G9a inh: 45µM; L3MBTL1 inh: inactive; Sfp PPTase inh: inactive

How did Cc1ccc(SC2=C(N(C)C)C(=O)c3ccccc3C2=O)cc1 do in these assays?
HP1b binding inh: inconclusive; JMJD2A Tudor inh: 5.6µM
